Reference: PubChem BioAssay (Tox21)
A number with no mark means an inactive call. Results filed as inconclusive are left out. A call without a number means that no potency is given here. Calls of active or inactive are those of the source. Unless noted, the call rests on the fitted dose curve; in most records, active means well fitted curve in the direction sought with a large enough effect in the repeat runs; inconclusive means weak or mixed curves; inactive means no such curve, though single readings can be large; an effect the other way counts as inactive or inconclusive.

Legend:
[1] = qHTS RealTime-Glo MT Cell Viability Assay in HEK293 cells - 24 hour (AID 1224886); further: nearly all actives have a fitted effect of over 50% in size; further: potency means the concentration at half of the fitted maximal effect
Method in brief: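 Homogeneous bioluminescent viability format in HEK293 cells (600 cells/well). Following 5 h at 37 C/5% CO2, 23 nL compound was pintooled; the signal was measured repeatedly during 40 h incubation.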

[2] = qHTS RealTime-Glo MT Cell Viability Assay in HEK293 cells - 8 hour (AID 1224887); further: nearly all actives have a fitted effect of over 50% in size; further: potency means the concentration at half of the fitted maximal effect
Method in brief: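 Real-time viability in HEK293: signal arises when living cells convert a prosubstrate for NanoLuc in the medium, so luminescence tracks viable cell number. Compound (23 nL, DMSO) added 5 h post-seeding; kinetic reads at 0–40 h, 37 C.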

[3] = A CellTox Green Cytotoxicity Assay to monitor cytotoxicity in HEK293 cells - 16 hour (AID 1224888); further: nearly all actives have a fitted effect of over 35% in size
Method in brief: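 Cells (HEK293, 600/well) and dye reagent are dispensed together. After 5 h at 37 C, 23 nL compound is pinned in. Plates stay at 37 C for 40 h with fluorescence read at 0h, 8h, 16h, 24h, 32h and 40h.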

[4] = qHTS RealTime-Glo MT Cell Viability Assay in HepG2 cells - 0 hour (AID 1224889); further: nearly all actives have a fitted effect of over 50% in size
Method in brief: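 Cell number in HepG2 cultures estimated from NanoLuc luminescence generated by metabolic reduction of a prosubstrate by living cells. The homogeneous, nonlytic format allowed repeated reads at 0, 8, 16, 24, 32 and 40 h of compound exposure.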

[5] = A CellTox Green Cytotoxicity Assay to monitor cytotoxicity in HepG2 cells - 8 hour (AID 1224890); further: nearly all actives have a fitted effect of over 45% in size
Method in brief: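 Cells and non-lytic dye reagent are dispensed together (600 HepG2 cells/well) and incubated 5 h before DMSO compound transfer. Kinetic fluorescence is then recorded in the same wells during 40 h at 37 C.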

[6] = qHTS assay to identify small molecule antagonists of the estrogen receptor alpha (ER-alpha) signaling pathway using the BG1 cell line in the presence of 0.1 nM 17-beta-estradiol - cell viability counter screen (AID 1259241); further: nearly all actives have a fitted effect of over 40% in size
Method in brief: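 VM7Luc4E2 cells (endogenous full-length ER-alpha, 4xERE-luciferase), cultured 5 days in charcoal-stripped serum, exposed to compounds with 0.1 nM 17beta-estradiol (final) for 22 hr at 37C. Viability read in same wells as live-cell protease fluorescence after 30 min.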

[7] = qHTS assay to identify small molecule antagonists of the androgen receptor (AR) signaling pathway using the MDA cell line in the presence of 0.5 nM R1881 - cell viability counter screen (AID 1259242); further: nearly all actives have a fitted effect of over 45% in size
Method in brief: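 Steps: plate MDA-kb2 cells, rest 5 hr at 37C without CO2; pin in compounds in DMSO; add R1881 to 0.5 nM final; incubate 16 hr; add CellTiter-Fluor, 30 min; read fluorescence.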

[8] = molecular target: Estrogen receptor (Homo sapiens) (UniProt P03372); assay: qHTS assay to identify small molecule antagonists of the estrogen receptor alpha (ER-alpha) signaling pathway using the BG1 cell line in the presence of 0.1 nM 17-beta-estradiol (AID 1259244); further: nearly all actives have a fitted effect of over 50% in size
Chain of Estrogen receptor (Homo sapiens) (P03372 whole entry, looked up): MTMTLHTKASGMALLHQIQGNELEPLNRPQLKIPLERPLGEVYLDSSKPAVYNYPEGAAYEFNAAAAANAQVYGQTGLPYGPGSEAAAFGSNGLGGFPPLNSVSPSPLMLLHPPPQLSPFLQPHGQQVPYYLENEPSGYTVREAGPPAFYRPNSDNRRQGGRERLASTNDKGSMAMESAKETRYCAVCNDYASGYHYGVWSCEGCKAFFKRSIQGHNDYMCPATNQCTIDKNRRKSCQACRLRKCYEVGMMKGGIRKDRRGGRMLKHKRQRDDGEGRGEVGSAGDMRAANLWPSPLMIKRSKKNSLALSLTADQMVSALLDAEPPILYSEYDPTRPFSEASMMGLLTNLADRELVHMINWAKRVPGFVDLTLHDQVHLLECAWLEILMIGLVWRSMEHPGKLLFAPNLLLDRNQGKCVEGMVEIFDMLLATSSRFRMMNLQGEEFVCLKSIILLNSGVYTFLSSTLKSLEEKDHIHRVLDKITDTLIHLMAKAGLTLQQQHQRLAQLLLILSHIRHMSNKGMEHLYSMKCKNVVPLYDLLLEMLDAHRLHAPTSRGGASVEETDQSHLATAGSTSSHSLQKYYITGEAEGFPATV
Method in brief: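 Antagonist mode: compounds in DMSO are pinned onto VM7Luc4E2 reporter cells, 0.1 nM final 17beta-estradiol is added, and after 22 h at 37C luciferase luminescence is measured with ONE-Glo.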

[9] = qHTS assay to identify small molecule HDAC inhibitors (AID 1259364); further: potency means the concentration at half of the fitted maximal effect;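 further: wild-type HCT-116 cells with endogenous class I/II HDAC activity; nearly all actives have a fitted effect of over 45% in size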
Method in brief: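 Cells (HCT-116, wild type) are seeded at 1,500 per well, incubated overnight, treated with compound in DMSO for 2 hr, then developed with HDAC-Glo I/II reagent for 30 min at room temperature.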

[10] = qHTS assay to identify small molecule HDAC inhibitors - cell viability counter screen (AID 1259365)
Method in brief: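 Wild-type HCT-116 cells, 1,500/well, cultured overnight, then compound-treated 2 h at 37 C. Viability measured as ATP luminescence with CellTiter-Glo after 30 min at room temperature.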

[11] = qHTS assay to identify small molecule agonists of the sonic hedgehog signaling (Shh) pathway - cell viability counter screen (AID 1259366); further: nearly all actives have a fitted effect of over 50% in size; further: potency means the concentration at half of the fitted maximal effect
Method in brief: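 NIH/3T3-derived Gli1-Luc reporter cells, 2,000 per well, received compound after 4 h and were treated about 23 h at 37C. Viability measured in the same wells by CellTiter-Fluor fluorescence after 1 h.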

[12] = qHTS assay to identify small molecule antagonists of the sonic hedgehog signaling (Shh) pathway - cell viability counter screen (AID 1259367); further: nearly all actives have a fitted effect of over 55% in size; further: potency means the concentration at half of the fitted maximal effect
Method in brief: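 Fluorescence read-out (CellTiter-Fluor, 1 hr at 37C) taken after 23 hr compound treatment of 3T3 Gli1-Luc cells stimulated with conditioned medium. Cells were seeded at 2,000 per well and pre-incubated 4 hr.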

[13] = qHTS assay to identify small molecule agonists of the sonic hedgehog signaling (Shh) pathway (AID 1259368; calls by dose curve;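 further: NIH/3T3-derived 3T3Gli1-Luc cells carrying a stable Gli1-driven firefly luciferase reporter; series mostly up to about 92 µM; nearly all actives have a fitted effect of over 15% in size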)
Method in brief: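 Cells of a mouse NIH/3T3 clone stably expressing luciferase under the Gli1 transcriptional response element are exposed to test chemicals for 24 hr at 37 C. Pathway activation is detected as a rise in luminescence.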

[14] = qHTS assay to identify small molecule antagonists of the sonic hedgehog signaling (Shh) pathway (AID 1259369; calls by dose curve; further: nearly all actives have a fitted effect of over 45% in size; further: potency means the concentration at half of the fitted maximal effect)
Method in brief: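 Cells are plated and held 4hr at 37 C, compounds (DMSO) are pinned in, conditioned medium is added to stimulate the pathway, and after 24hr luciferase reagent is added for 30min before luminescence is read.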

[15] = molecular target: Estrogen receptor beta (Homo sapiens) (UniProt Q92731); assay: qHTS assay to identify small molecule antagonists of the estrogen receptor beta (ER-beta) signaling pathway (AID 1259378; active means well fitted inhibition curve with a large enough effect in the signal ratio in the repeat runs, not every such curve was filed as active; the % refers to the signal ratio)
Chain of Estrogen receptor beta (Homo sapiens) (Q92731 whole entry, looked up): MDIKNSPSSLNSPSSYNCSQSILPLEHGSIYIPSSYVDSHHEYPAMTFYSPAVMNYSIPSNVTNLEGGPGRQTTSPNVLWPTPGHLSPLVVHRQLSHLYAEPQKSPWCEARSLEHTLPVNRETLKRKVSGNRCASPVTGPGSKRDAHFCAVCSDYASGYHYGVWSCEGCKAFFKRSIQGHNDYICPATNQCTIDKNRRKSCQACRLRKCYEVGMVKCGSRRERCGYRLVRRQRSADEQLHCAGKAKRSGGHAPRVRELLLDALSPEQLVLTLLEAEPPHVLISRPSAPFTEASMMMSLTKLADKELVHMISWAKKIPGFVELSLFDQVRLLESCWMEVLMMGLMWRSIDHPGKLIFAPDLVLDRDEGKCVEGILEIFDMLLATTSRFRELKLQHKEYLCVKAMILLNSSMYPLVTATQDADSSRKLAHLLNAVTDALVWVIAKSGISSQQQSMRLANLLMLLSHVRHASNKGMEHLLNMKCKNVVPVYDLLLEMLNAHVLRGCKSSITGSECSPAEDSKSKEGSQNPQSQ
Method in brief: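 ER-beta-UAS-bla HEK293T cells in 2% charcoal-stripped FBS medium treated with compound plus 1nM final 17-beta-estradiol for 16 hr at 37C. Beta-lactamase reporter read by FRET substrate fluorescence after 2 hours at room temperature.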

[16] = qHTS assay to identify small molecule agonists of the androgen receptor (AR) signaling pathway in the presence of an antagonist - cell viability counter screen (AID 1259379);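 further: MDA-kb2 human breast cancer cells carrying an MMTV luciferase reporter; series mostly up to about 92 µM; nearly all actives have a fitted effect of over 25% in size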
Method in brief: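 Cytotoxicity is assessed by CellTiter-Fluor in MDA-kb2 cells carrying an MMTV-driven luciferase reporter. Cells receive 3.0uM nilutamide plus compounds at 15 concentrations and incubate 16 hr at 37C without CO2 before fluorescence reading.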

[17] = qHTS assay to identify small molecule agonists of the estrogen receptor beta (ER-beta) signaling pathway - cell viability counter screen (AID 1259380); further: nearly all actives have a fitted effect of over 30% in size
Method in brief: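 Cytotoxicity is measured in parallel with the reporter screen: after 16 hr compound exposure at 37C and a 2 hr LiveBLAzer step, CellTiter-Glo is added to the same ER-beta-UAS-bla HEK293T wells and luminescence read after 30 min.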

[18] = molecular target: Estrogen receptor beta (Homo sapiens) (UniProt Q92731); assay: qHTS assay to identify small molecule agonists of the estrogen receptor beta (ER-beta) signaling pathway (AID 1259377; active means well fitted activation curve with a large enough effect in the signal ratio in the repeat runs, not every such curve was filed as active; the % refers to the signal ratio)
Method in brief: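 ER-beta-UAS-bla HEK293T cells in medium with 2% charcoal-stripped FBS were exposed to compounds for 16 h at 37C. Beta-lactamase reporter activity was read as fluorescence after 2 h with LiveBLAzer B/G FRET substrate at room temperature.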

[19] = molecular target: Androgen receptor (Homo sapiens) (UniProt P10275); assay: qHTS assay to identify small molecule antagonists of the androgen receptor (AR) signaling pathway using the MDA cell line in the presence of 0.5 nM R1881 (AID 1259243); further: nearly all actives have a fitted effect of over 50% in size; further: potency means the concentration at half of the fitted maximal effect
Chain of Androgen receptor (Homo sapiens) (P10275 whole entry, looked up): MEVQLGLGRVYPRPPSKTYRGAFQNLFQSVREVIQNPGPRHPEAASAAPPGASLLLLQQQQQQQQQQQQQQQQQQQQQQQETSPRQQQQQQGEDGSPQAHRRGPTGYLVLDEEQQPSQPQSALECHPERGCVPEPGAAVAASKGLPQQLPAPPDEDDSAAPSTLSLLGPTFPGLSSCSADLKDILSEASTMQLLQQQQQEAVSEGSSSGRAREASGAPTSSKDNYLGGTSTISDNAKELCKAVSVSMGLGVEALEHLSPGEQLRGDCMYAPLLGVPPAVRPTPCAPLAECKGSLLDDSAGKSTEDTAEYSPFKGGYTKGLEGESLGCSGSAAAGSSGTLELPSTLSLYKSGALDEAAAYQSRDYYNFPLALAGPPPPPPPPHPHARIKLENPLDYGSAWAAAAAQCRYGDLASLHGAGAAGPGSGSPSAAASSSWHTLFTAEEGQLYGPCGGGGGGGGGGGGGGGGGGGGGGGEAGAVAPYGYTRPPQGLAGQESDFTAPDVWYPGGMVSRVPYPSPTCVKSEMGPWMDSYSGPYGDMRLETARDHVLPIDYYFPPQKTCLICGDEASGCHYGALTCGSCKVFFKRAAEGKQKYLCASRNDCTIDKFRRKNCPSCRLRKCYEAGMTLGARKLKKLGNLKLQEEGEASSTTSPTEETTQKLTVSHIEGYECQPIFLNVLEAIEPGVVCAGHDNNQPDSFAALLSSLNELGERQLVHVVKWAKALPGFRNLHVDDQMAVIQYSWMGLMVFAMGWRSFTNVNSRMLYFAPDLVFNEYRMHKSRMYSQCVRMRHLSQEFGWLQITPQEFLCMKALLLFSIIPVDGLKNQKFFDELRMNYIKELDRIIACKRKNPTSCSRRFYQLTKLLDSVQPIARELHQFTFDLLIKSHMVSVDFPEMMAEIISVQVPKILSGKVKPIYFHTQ
Method in brief: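 Stably transfected MDA-kb2 cells express luciferase from an MMTV promoter bearing both AR and GR response elements. Compounds plus 0.5 nM R1881 (final) were incubated 16 hr at 37C without CO2, then luminescence measured.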

[20] = qHTS assay to identify small molecule phospholipidosis (PLD) inducers (AID 1259344; active means well fitted curve in the direction sought with a large enough effect; an effect the other way counts as inactive or inconclusive)
Method in brief: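 Read-out is LipidTOX Red fluorescence (ex 595/em 615) imaged in HepG2 cells after 24 h compound exposure at 37 C, with Hoechst nuclear counterstain (ex 352/em 461) allowing per-cell normalisation.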

Compound	Potency [1]	Potency [2]	Potency [3]	Potency [4]	Potency [5]	Potency [6]	Potency [7]	Potency [8]	Potency [9]	Potency [10]	Potency [11]	Potency [12]	Potency [13]	Potency [14]	Potency [15]	Potency [16]	Potency [17]	outcome [18]	Potency [19]	Potency [20]
CCC1(C)C(=O)N(Cl)C(=O)N1Cl (centres undefined)	inactive	inactive	inactive	inactive	inactive	inactive	inactive	inactive	inactive	inactive	inactive	inactive	inactive	inactive	inactive	inactive	inactive	–	–	–
Cc1ccc(C=O)cc1	inactive	inactive	inactive	inactive	inactive	inactive	inactive	inactive	inactive	inactive	inactive	inactive	inactive	inactive	inactive	inactive	inactive	inactive	–	–
Cc1c[nH]c(=O)[nH]c1=O	inactive	inactive	inactive	inactive	inactive	inactive	inactive	inactive	inactive	inactive	inactive	inactive	inactive	inactive	inactive	inactive	inactive	–	–	–
Cc1cccc2c1ccc1ccccc12	inactive	inactive	inactive	inactive	inactive	inactive	inactive	inactive	inactive	inactive	inactive	inactive	inactive	inactive	inactive	inactive	inactive	–	15.4 µM (active)	–
Clc1ccc2c(Cl)ccnc2c1	inactive	inactive	inactive	inactive	inactive	inactive	inactive	inactive	–	inactive	inactive	inactive	inactive	inactive	inactive	inactive	–	inactive	–	–
CCc1cccc(C)c1N(C(=O)CS(=O)(=O)O)C(C)COC (centres undefined)	inactive	inactive	inactive	inactive	inactive	inactive	inactive	inactive	inactive	inactive	inactive	inactive	inactive	inactive	inactive	inactive	–	inactive	–	–
CN1CC[C@H](c2c(O)cc(O)c3c(=O)cc(-c4ccccc4Cl)oc23)[C@H](O)C1	0.151 µM (active)	inactive	inactive	inactive	inactive	inactive	inactive	–	inactive	inactive	0.376 µM (active)	0.298 µM (active)	inactive	0.0473 µM (active)	–	inactive	inactive	inactive	–	inactive
CCN(CC)c1ccc(C=O)c(O)c1	inactive	inactive	inactive	inactive	inactive	inactive	inactive	inactive	inactive	inactive	inactive	inactive	inactive	inactive	–	–	–	–	–	–
c1ccc(-c2nc3ccccc3[nH]2)cc1	21.9 µM (active)	21.9 µM (active)	inactive	inactive	inactive	inactive	inactive	inactive	2.43 µM (active)	inactive	inactive	inactive	inactive	–	inactive	inactive	–	inactive	–	–
CN1CCN(C)CC1	inactive	inactive	inactive	inactive	inactive	inactive	inactive	inactive	inactive	inactive	inactive	inactive	inactive	–	–	inactive	inactive	inactive	–	–
CCCC(C)C=O (centres undefined)	inactive	inactive	inactive	inactive	inactive	inactive	inactive	inactive	–	inactive	inactive	inactive	inactive	inactive	inactive	inactive	–	inactive	–	–
C/C=C/C(=O)C1=C(C)C=CCC1(C)C	inactive	inactive	inactive	inactive	inactive	inactive	inactive	inactive	inactive	inactive	inactive	inactive	inactive	inactive	–	inactive	–	–	inactive	–
COc1cc([C@@H]2c3cc4c(cc3[C@@H](O[C@@H]3O[C@@H]5CO[C@@H](C)O[C@H]5[C@H](O)[C@H]3O)[C@H]3COC(=O)[C@H]23)OCO4)cc(OC)c1O	1.08 µM (active)	inactive	inactive	inactive	inactive	inactive	inactive	–	inactive	inactive	–	60.4 µM (active)	inactive	–	inactive	inactive	inactive	inactive	–	inactive
